# Reference: PubChem BioAssay (Tox21)
# Values joined by “and” are separate entries in the source; they are usually repeats but may differ in a detail not shown here. Equal entries are not always repeated. Results filed as inconclusive are left out. Unmarked numbers belong to inactive results. Active and inactive are the calls of the source. Calls come from the whole dose curve; as a rule, active = well fitted inhibition curve with a large enough effect in the repeat runs; inconclusive = weak or mixed curves; inactive = no such curve, though single readings can be large or run the other way.
# Molecular target: Cytochrome P450 2C19 (Homo sapiens) (UniProt P33261)
# Sequence (P33261 whole entry, looked up): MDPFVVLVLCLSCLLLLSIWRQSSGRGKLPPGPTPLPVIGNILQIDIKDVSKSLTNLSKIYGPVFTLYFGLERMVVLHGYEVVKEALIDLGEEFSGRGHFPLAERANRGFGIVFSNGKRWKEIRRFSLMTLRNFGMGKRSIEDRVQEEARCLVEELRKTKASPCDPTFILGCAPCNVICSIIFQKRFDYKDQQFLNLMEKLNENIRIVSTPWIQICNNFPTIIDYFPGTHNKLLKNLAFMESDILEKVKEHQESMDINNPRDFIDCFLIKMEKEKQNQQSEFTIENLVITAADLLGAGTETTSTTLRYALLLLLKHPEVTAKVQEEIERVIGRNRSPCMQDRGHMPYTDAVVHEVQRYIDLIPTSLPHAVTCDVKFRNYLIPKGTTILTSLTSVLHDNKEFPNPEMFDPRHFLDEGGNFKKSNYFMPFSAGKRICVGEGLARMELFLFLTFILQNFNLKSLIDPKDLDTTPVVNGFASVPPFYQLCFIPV
# Assay: Cytochrome P450 Family 2 Subfamily C Member 19 (CYP2C19) small molecule antagonists: luciferase reporter qHTS assay (AID 1671197); note: nearly all actives have a fitted effect of over 65% in size
# Details: P450-Glo CYP2C19 enzyme, luciferin luminescence, 1 h; series mostly up to 52.9 µM; activity change, negative = inhibition: at the top concentration
# Summary of the method: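 Quantitative high-throughput screen of the Tox21 library using CYP2C19 with proluciferin substrate. Reaction: NADPH regeneration, 37C, 1 h, after 10 min compound preincubation at room temperature. Readout: luminescence.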
# % is set by controls: 0 for no effect and ±100 for the full control effect; potency is the fitted concentration of half-maximal effect.
SMILES,"activity change, negative = inhibition",Potency
CCCN1CCCC[C@H]1C(=O)Nc1c(C)cccc1C,-10.8%,–
CCN(CC)CCOCCOC(=O)C1(c2ccccc2)CCCC1,21.4%,–
CC1(C)CO[C@@H](CC(=O)O)CN1,-15.8%,–
CN1CC(=O)NC1=N,20.9%,–
C[C@H]1C[C@@H](O)CC(C)(C)C1,33.9% [at 115 µM],–
C[N+](C)(C)CC(O)CC(=O)[O-] (stereo not drawn),-44.6%,–
CS(=O)(=O)O,-15.9% [at 115 µM],–
CCN1CCC[C@H]1CNC(=O)c1c(O)c(Cl)cc(Cl)c1OC,-10.7%,–
CCS(=O)(=O)c1ccc(OC)c(C(=O)OC)c1,-10.3%,–
OCCOc1ccc(OCCO)cc1,13.8% [at 115 µM],–
Cc1nc2c([nH]1)c(=O)n(C)c(=O)n2Cc1ccco1,-28%,–
O=C(O)c1ccccc1OP(=O)(O)O,12.8%,–
CC[N+](C)(C)c1cccc(O)c1,-7.66%,–
CC/C=C\CC/C=C/C(OCC)OCC,–,56.4 µM (active)
c1ccc([C@H]2CN3CCSC3=N2)cc1,-9.08%,–
CCCCC(CC)COC(=O)c1ccccc1O (stereo not drawn),32%,–
CCCN(CCC)CCc1cccc2c1CC(=O)N2,33.5%,–

SMILES,"activity change, negative = inhibition",Potency
NC(CSCC(=O)O)C(=O)O (stereo not drawn),23.5%,–
CC/C=C\CCOC(C)=O,14.8% [at 115 µM],–
O=Cc1cccc([N+](=O)[O-])c1,-19.1% [at 115 µM],–
Nc1nc2c(ncn2COC(CO)CO)c(=O)[nH]1,14%,–
CC(=O)OCC(CCn1cnc2cnc(N)nc21)COC(C)=O,6.24%,–
NS(=O)(=O)c1cc(C(=O)O)cc(N2CCCC2)c1Oc1ccccc1,-0.847%,–
Nc1c2c(nc3ccccc13)CCCC2O (stereo not drawn),6.52%,–
O=C(O)CN(CCOCCOCCN(CC(=O)O)CC(=O)O)CC(=O)O,-11.6% [at 0.435 µM],–
O=C(CCCN1CCC(O)(c2cccc(C(F)(F)F)c2)CC1)c1ccc(F)cc1,11.5%,–
O=[N+]([O-])c1ccc(F)cc1F,34.7% [at 115 µM],–
CN1N=C(C(N)=O)CCC1=O,-3.99%,–
Cc1sccc1Br,37.5%,–
O=C1OC(=O)C2CCCCC12 (stereo not drawn),21.9% [at 115 µM],–
CC(=O)OC/C=C(\C)CC/C=C(\C)CCC=C(C)C,–,20 µM (active) and 71 µM (active)
Cc1cccn2c(=O)c(-c3nnn[nH]3)cnc12,-3.23% [at 23.6 µM],–
N=c1nc(N2CCCCC2)cc(N)n1O,15.2%,–
CCC(C)C1CCCCC1=O (stereo not drawn),-2.2% [at 115 µM],–

# Molecular target: Cytochrome P450 2C9 (Homo sapiens) (UniProt P11712)
# Sequence (P11712 whole entry, looked up): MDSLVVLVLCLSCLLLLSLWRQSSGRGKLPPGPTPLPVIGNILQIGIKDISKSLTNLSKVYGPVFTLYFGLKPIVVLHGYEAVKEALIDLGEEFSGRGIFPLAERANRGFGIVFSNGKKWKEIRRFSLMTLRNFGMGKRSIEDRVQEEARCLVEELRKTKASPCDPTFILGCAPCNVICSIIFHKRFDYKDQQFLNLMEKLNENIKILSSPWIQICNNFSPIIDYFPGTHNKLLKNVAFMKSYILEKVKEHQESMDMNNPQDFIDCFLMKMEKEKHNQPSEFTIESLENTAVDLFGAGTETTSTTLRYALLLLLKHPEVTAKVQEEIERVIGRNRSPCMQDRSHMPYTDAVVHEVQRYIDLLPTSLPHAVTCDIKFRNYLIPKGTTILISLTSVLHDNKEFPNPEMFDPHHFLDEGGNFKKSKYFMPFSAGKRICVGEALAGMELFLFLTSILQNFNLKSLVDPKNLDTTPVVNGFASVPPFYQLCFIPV
# Assay: Cytochrome P450 Family 2 Subfamily C Member 9 (CYP2C9) small molecule antagonists: luciferase reporter qHTS assay (AID 1671198); note: nearly all actives have a fitted effect of over 50% in size
# Details: P450-Glo CYP2C9 enzyme assay, luciferin luminescence; series mostly up to 115 µM; activity change, negative = inhibition: at the top concentration
# Summary of the method: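 P450-Glo proluciferin substrate with CYP2C9 enzyme; 10 min RT preincubation, then NADPH regeneration 1 h at 37C; luciferin detection reagent 20 min RT, luminescence in relative luminescence units.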
SMILES,"activity change, negative = inhibition",Potency
CCCN1CCCC[C@H]1C(=O)Nc1c(C)cccc1C,-1.64% [at 53 µM],–
CCN(CC)CCOCCOC(=O)C1(c2ccccc2)CCCC1,-3.98% [at 53 µM],–
CC1(C)CO[C@@H](CC(=O)O)CN1,4.5% [at 53 µM],–
CN1CC(=O)NC1=N,1.62% [at 53 µM],–
C[C@H]1C[C@@H](O)CC(C)(C)C1,-10.5%,–
C[N+](C)(C)CC(O)CC(=O)[O-] (stereo not drawn),-0.394% [at 53 µM],–
CS(=O)(=O)O,-0.25%,–
CCN1CCC[C@H]1CNC(=O)c1c(O)c(Cl)cc(Cl)c1OC,-2.28% [at 53 µM],–
CCS(=O)(=O)c1ccc(OC)c(C(=O)OC)c1,64.8% [at 53 µM],–
OCCOc1ccc(OCCO)cc1,-0.859%,–
Cc1nc2c([nH]1)c(=O)n(C)c(=O)n2Cc1ccco1,-15.2% [at 53 µM],–
O=C(O)c1ccccc1OP(=O)(O)O,3.63% [at 53 µM],–
CC[N+](C)(C)c1cccc(O)c1,9.53% [at 53 µM],–
CC/C=C\CC/C=C/C(OCC)OCC,–,35.6 µM (active)
c1ccc([C@H]2CN3CCSC3=N2)cc1,0.769% [at 53 µM],–
CCCCC(CC)COC(=O)c1ccccc1O (stereo not drawn),-11.9% [at 53 µM],–
CCCN(CCC)CCc1cccc2c1CC(=O)N2,9.26% [at 53 µM],–

SMILES,"activity change, negative = inhibition",Potency
NC(CSCC(=O)O)C(=O)O (stereo not drawn),0.448% [at 53 µM],–
CC/C=C\CCOC(C)=O,-10.2%,–
O=Cc1cccc([N+](=O)[O-])c1,-11.6%,–
Nc1nc2c(ncn2COC(CO)CO)c(=O)[nH]1,14.8% [at 53 µM],–
CC(=O)OCC(CCn1cnc2cnc(N)nc21)COC(C)=O,9.62% [at 53 µM],–
NS(=O)(=O)c1cc(C(=O)O)cc(N2CCCC2)c1Oc1ccccc1,-21.8% [at 53 µM],–
Nc1c2c(nc3ccccc13)CCCC2O (stereo not drawn),0.475% [at 53 µM],–
O=C(O)CN(CCOCCOCCN(CC(=O)O)CC(=O)O)CC(=O)O,4.56% [at 0.435 µM],–
O=C(CCCN1CCC(O)(c2cccc(C(F)(F)F)c2)CC1)c1ccc(F)cc1,-3.01% [at 53 µM],–
O=[N+]([O-])c1ccc(F)cc1F,5.35%,–
CN1N=C(C(N)=O)CCC1=O,0.917% [at 53 µM],–
Cc1sccc1Br,6.02% [at 53 µM],–
O=C1OC(=O)C2CCCCC12 (stereo not drawn),1.43%,–
CC(=O)OC/C=C(\C)CC/C=C(\C)CCC=C(C)C,–,35.6 µM (active)
Cc1cccn2c(=O)c(-c3nnn[nH]3)cnc12,-1.3% [at 23.6 µM],–
N=c1nc(N2CCCCC2)cc(N)n1O,1.21% [at 53 µM],–
CCC(C)C1CCCCC1=O (stereo not drawn),-2.38%,–
